Out of some 340,000 compounds screened, about 2,100 (0.62%) were called active.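 Rule for the calls: active = first-screen hits whose inhibition reached a set limit at any dose in the follow-up dose series; inconclusive = inhibition above the set first-screen limit but never retested; inactive = the rest.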 Only a sample is shown. Entries with a potency or affinity are not part of this list.
Target: Rac GTPase-activating protein 1 (Homo sapiens) (UniProt Q9H0H5)
Assay: MgcRacGAP GTPase-activating activity inhibitors, confirmation, biochemical, ADP Hunter fluorescence, primary and confirmatory (AID 624330);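 note: fluorescence reports GDP produced by GAP-driven GTP hydrolysis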
Conditions: MgcRacGAP-stimulated Rac1 GTP hydrolysis, at 30 µM, hits give high values, GST-tagged Rac1 F28L mutant substrate

Chain of Rac GTPase-activating protein 1 (Homo sapiens) (Q9H0H5 whole entry, looked up): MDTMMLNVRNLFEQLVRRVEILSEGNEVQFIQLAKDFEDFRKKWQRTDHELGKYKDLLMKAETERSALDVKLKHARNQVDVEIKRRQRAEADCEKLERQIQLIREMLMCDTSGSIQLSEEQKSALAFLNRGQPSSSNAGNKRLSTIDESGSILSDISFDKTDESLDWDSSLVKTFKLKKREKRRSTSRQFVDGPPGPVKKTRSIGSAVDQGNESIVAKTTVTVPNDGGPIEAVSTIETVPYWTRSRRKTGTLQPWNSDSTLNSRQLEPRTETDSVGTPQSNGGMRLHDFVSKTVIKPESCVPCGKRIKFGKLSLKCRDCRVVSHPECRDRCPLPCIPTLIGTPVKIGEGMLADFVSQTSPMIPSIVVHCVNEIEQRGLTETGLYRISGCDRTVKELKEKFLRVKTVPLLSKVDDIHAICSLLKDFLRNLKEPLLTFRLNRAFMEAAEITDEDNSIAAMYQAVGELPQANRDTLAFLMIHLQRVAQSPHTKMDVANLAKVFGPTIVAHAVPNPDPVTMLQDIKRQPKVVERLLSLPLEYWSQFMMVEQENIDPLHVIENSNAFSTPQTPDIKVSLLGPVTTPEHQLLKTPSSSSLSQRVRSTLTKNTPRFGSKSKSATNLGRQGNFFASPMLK

inhibition, inactive:
Fc1ccc(CN2CCCN(Cc3nc(-c4ccc5c(c4)OCO5)no3)CC2)cc1 7.98%, CCCC(=O)Nc1ccc(C(=O)COC(=O)C2CC2)cc1 6.42%, Cc1cc(C)c(C(=O)N2CCCC(CNC(=O)C3(c4ccc(Cl)cc4)CC3)C2)c(=O)[nH]1 (stereo unspecified) 6.3%, CNC(=O)c1ccc(CN(C)C(=O)c2cccc(S(=O)(=O)N3CCc4ccccc4C3)c2)cc1 15.5%, COc1ccc(/C=N/NC(=O)c2ccc(C)cc2)cc1CN1CCN(c2ccc(F)cc2)CC1 11.1%, COc1ccc(/C=N\NC(=O)c2cc(O)c(O)c(O)c2)cc1CN1CCN(c2ccc(F)cc2)CC1 -36.7%, COc1cc(C(=O)N/N=C/c2ccc3c(c2)c2ccccc2n3C)ccc1O 22.2%, O=C(N/N=C/c1ccncc1)c1ccc(-n2cccc2)cc1 -9.21%, COc1ccc(/C=N/NC(=O)c2cc3cc(OC)c(OC)cc3[nH]2)cc1 10.7%, COc1cc(/C=N/NC(=O)c2cc[n+]([O-])cc2)cc(OC)c1OC 7.29%, O=C(N/N=C/c1ccc(F)cc1)c1cc[n+]([O-])cc1 2.39%, COc1ccc2[nH]c(C(=O)N/N=C/c3ccc(OC)c(O)c3)cc2c1 26.2%, Cc1onc(-c2c(Cl)cccc2Cl)c1C(=O)N(C)Cc1ccccc1 12.4%, CC(=O)N1CCN(c2ccc(NC(=O)c3ccco3)cc2Cl)CC1 8.65%, Cc1sc2nc(SCC(=O)N3CCN(CCO)CC3)n(-c3ccccc3)c(=O)c2c1C 6.94%, CCC(Oc1cc(Cl)ccc1Cl)C(=O)NN1C(=O)C2C3CCC(C3=C(C)C)C2C1=O (stereo unspecified) 4.3%, CCCCCCN1C[C@H](n2cc(COC(=O)c3ccccc3)nn2)[C@@H](O)C[C@@H]1c1ccc(C)cc1 2.5%, O=C(Nc1ccc(Cl)cc1)N[C@@H]1c2c(ccc3ccccc23)OC[C@@H]1CO -2.15%, COC(=O)c1c(-c2ccccc2)csc1NC1=NS(=O)(=O)c2ccccc21 -0.52%, C=CCOc1ccc(/C=N/NC(=O)C(=O)Nc2ccccn2)cc1OC -2.52%, COc1cc(OC)c(OC)cc1/C=N/NC(=O)c1ccc(CSc2nc(C)cc(C)n2)cc1 8.78%, COc1cc(/C=N/NC(=O)c2cccc(NC(=O)c3ccccc3Cl)c2)ccc1O 28.3%, COc1ccc(/C=N/NC(=O)c2ccc(CSc3nc(C)cc(C)n3)cc2)c(OC)c1OC 5.29%, COc1ccc(/C=N/NC(=O)c2[nH]nc3c2CCc2ccccc2-3)cc1OC 11.3%, COc1ccc(OC)c(/C=N/NC(=O)c2[nH]nc3c2CCc2ccccc2-3)c1 -0.52%, COc1ccc(/C=N/NC(=O)C(=O)Nc2ccccn2)cc1OC 13.3%, COc1ccccc1/C=N/NC(=O)c1cccc(NC(=O)c2ccccc2C)c1 6.03%, C[C@@H]1CN([C@@H](C)CO)C(=O)CCCn2cc(nn2)CO[C@H]1CN(C)S(=O)(=O)c1ccc(Oc2ccccc2)nc1 15.5%, C[C@@]12C(=O)Nc3cc(Cl)ccc3C(=O)N1[C@H]1c3cc(Br)ccc3OC[C@@H]1[C@@H]2c1ccccc1 11.9%, O=C(c1cc2nc(-c3ccc(F)cc3)cc(C(F)(F)F)n2n1)N1CCOCC1 10.3%, CCN1C(=O)[C@H]2[C@H]3CN=C(SCc4ccc(C(=O)OC)cc4)N3[C@@](CC)(C(=O)OC)[C@H]2C1=O 6.61%, O=C(Nc1ccc2nc(-c3cccnc3)[nH]c2c1)c1ccccc1F 5.15%, O=C(O)C1CC(c2ccc(F)cc2)=NO1 (stereo unspecified) 1.2%, CC(C)[C@H](NC(=O)OCc1ccccc1)C(=O)OCC(=O)NC1CCCCC1 10.6%, Cc1nonc1CN(C)C(=O)CC1C(=O)NCCN1Cc1ccccc1F (stereo unspecified) 2.81%, COc1ccc(/C=N/Nc2ccc(C(=O)O)cc2)cc1OC 12.8%, CCN(CC)c1ccc(/C=N/NC(=O)c2c[nH]c3ccccc23)cc1 30.9%, COc1cc(/C=C/C(=O)CC(=O)/C=C/c2ccc(O)c(OC)c2)ccc1O 27.8%, COc1ccc(OCCn2cc(/C=N/NC(=O)c3ccncc3)c3ccccc32)cc1 4.18%, CC(/C=C/c1ccc(O)cc1)=NNc1ccccc1 31.4%, CCN(CC)c1ccc(/C=N\NC(=O)c2cccc3cc[nH]c23)cc1 21.1%, Cc1ccc(OCCn2cc(/C=N/NC(=O)c3ccncc3)c3ccccc32)cc1 -10.1%, COc1cc(/C=N/Nc2ccc(C(=O)O)cc2)cc(OC)c1OC -9.42%, CN(C(=O)c1cccc(NC(=O)Cc2ccc(NC(=O)C3CCCN(S(=O)(=O)c4cccc([N+](=O)[O-])c4)C3)cc2)c1)C1CCCCC1 (stereo unspecified) 3.08%, O=C(COc1ccc(Cl)cc1)NCc1nnc(SCC(=O)N2CCCc3ccccc32)o1 2.68%, COc1ccc(-c2nnc(NC(=O)Cc3ccccc3)o2)cc1 7.81%, COc1ccc(CN2CCOCCOCCOCC2)cc1 0.62%, C=CCn1c(=O)c2ccccc2n2c(SCC(=O)NCCc3ccccc3)nnc12 6.1%, CC(C)n1nc(C(=O)NCCc2ccc(S(N)(=O)=O)cc2)c2ccccc2c1=O 0.38%, COc1ccc(CN2C(=O)c3ccccc3C2=O)cc1C(=O)OCC(=O)NC1CCCCC1 7.94%, c1ccc2cc(CNCc3cccc4ccccc34)ccc2c1 13%, O=C(COC(=O)CN1CCSC1=O)Nc1ccc(F)cc1Cl 2.57%, O=C(NCC1COc2ccccc2O1)c1ccc(NC(=O)C2CCCO2)cc1 (stereo unspecified) 10.6%, Cc1nnc(NC(=O)CCn2c(=O)oc3ccccc32)s1 4.88%, C=CCSc1ncccc1C(=O)NCCc1ccc(Cl)cc1 10.4%, COc1ccc(/C=N/NC(=O)C2(O)c3ccccc3-c3ccccc32)cc1 6.06%, O=C(N/N=C/c1ccccc1O)C1(O)c2ccccc2-c2ccccc21 8.51%, COc1ccccc1N(CC(=O)Nc1ccc(Cc2ccncc2)cc1)S(=O)(=O)c1ccccc1 0.87%, COc1ccc(C(=O)Nc2ccc3c(c2)n(C)c(=O)n3C)cc1OC 3.94%, CCS(=O)(=O)N1CCN(C2CCC(C)CC2)CC1 (stereo unspecified) 17.9%, CCS(=O)(=O)N1CCN(C2Cc3ccccc3C2)CC1 13.9%, CC1CCC(N2CCN(S(=O)(=O)Cc3ccccc3)CC2)CC1 (stereo unspecified) 7.86%, O=S(=O)(Cc1ccccc1)N1CCN(C2Cc3ccccc3C2)CC1 9.97%, Nc1cc2c(cc1Br)-c1ccccc1C2=NO 7.06%, COc1ccc(-c2nn(-c3ccccc3)cc2/C=N/Nc2ccc(Cl)c(C(=O)O)c2)cc1OC 13.5%, N#Cc1c(-c2ccccc2)nc(N2CCN(Cc3ccccc3)CC2)[nH]c1=O 0.49%, O=C(/C=C/c1cn(-c2ccccc2)nc1-c1cccnc1)NCCN1CCOCC1 11.7%, O=c1oc2cc(O)ccc2cc1-c1ccccc1 15.9%, O=C(O)c1cc2ccc(O)cc2oc1=O 4.89%, O=C(CCCc1nc2ccccc2s1)NC(c1ccccc1)c1ccccc1 6.29%, O=C(CN1N=C(c2ccccc2)CCC1=O)NCc1ccccc1 6.27%, COc1cc(CN(C)C(=O)C(=O)c2c[nH]c3ccccc23)ccc1O 8.17%, O=C(c1cc(-c2ccc(Cl)c(Cl)c2)on1)N1CCN(c2ccccc2)CC1 4.94%, COc1ccc(NC(=O)c2ccc(NC(=O)c3cccs3)cc2)cc1 2.51%, COc1ccccc1NC(=O)c1cccs1 0.52%, COc1cc(NC(=O)c2cccs2)c(OC)cc1NC(=O)c1cccs1 4.2%, COc1ccc(NC(=O)c2cccs2)cc1 8.32%, O=C(c1ccco1)N1CCc2ccccc21 3.81%, COCC(C)n1c(C)cc(C(=O)CSc2ncccn2)c1C (stereo unspecified) 8%, CN(CC1COc2ccccc2O1)C(=O)Cn1cc(C(F)(F)F)ccc1=O (stereo unspecified) 0.56%, CCCCN(C)C(=O)C1CCN(Cc2cccnc2)CC1 27.6%, CCCCN(C)C(=O)C1CCN(CCCc2ccccc2)CC1 21.2%, CCN(CC)C(=O)C1CCN(Cc2ccc(OCc3ccccc3)cc2)CC1 15.5%, NC(=O)C1CCN(Cc2ccc(OCc3ccccc3)cc2)CC1 21.3%, NC(=O)C1CCN(Cc2cccc(OCc3ccccc3)c2)CC1 21.4%, CCN(CC)C(=O)C1CCN(Cc2cccc(OCc3ccccc3)c2)CC1 19.6%, CCc1c(O)nc(SCC(=O)N2CCOCC2)n(-c2ccccc2)c1=O 9.22%, Cc1cc(NC(=O)COC(=O)CNC(=O)c2cccs2)c([N+](=O)[O-])cc1C 10.5%, O=C1OC(c2ccc(F)cc2)=N/C1=C\c1ccc(Br)o1 12.2%, NC(=O)CC(NC(=O)c1ccccc1)c1ccc(N2CCN(c3ccccn3)CC2)c([N+](=O)[O-])c1 (stereo unspecified) 6.77%, CC(C)CCNC(=O)CCCCn1c(=O)[nH]c2ccsc2c1=O 1.12%

Source: PubChem BioAssay AID624330 (Southern Research Specialized Biocontainment Screening …, 2012)
